# This is a sample that favours compounds with a hit; in the whole collection about 2.4% have one here.
# Cruzain inh noDet: inhibitors of Trypanosoma cruzi cruzain without detergent; purified cruzain, Z-FR-AMC fluorescence, no detergent; Potency, µM, without a hit: max response, negative = inhibition, usual class: inhibitors; actives 2.3% (n = 200,000);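 also: plate controls were enzyme without inhibitor for no effect and buffer without enzyme for full effect; nearly all actives have a fitted effect of over 40% in size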
# Target sequence (P25779 123-467 limits assumed): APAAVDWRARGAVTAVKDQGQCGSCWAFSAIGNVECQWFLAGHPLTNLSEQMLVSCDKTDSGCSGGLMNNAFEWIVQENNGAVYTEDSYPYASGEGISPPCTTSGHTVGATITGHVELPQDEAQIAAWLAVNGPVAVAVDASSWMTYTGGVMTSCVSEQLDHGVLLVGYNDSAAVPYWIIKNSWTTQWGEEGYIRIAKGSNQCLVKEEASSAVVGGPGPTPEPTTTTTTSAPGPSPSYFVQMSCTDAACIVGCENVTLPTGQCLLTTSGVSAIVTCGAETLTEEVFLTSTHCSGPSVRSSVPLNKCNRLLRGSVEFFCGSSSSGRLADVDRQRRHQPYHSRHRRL
#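 Detergent-free condition (0.00005% Triton X-100) in acetate buffer pH 5.5 with DTT. 1.5 nM enzyme and compound were pre-mixed 15 min, then 2 uM Z-FR-AMC substrate added; reaction progress from fluorescence change between first and third reads (60 s).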
# Cruzain inh Det: inhibitors of Trypanosoma cruzi cruzain with detergent; purified cruzain, Z-FR-AMC fluorescence, 0.01% Triton; P25779; actives 0.43% (n = 200,000); Potency, µM, for the others: max response, negative = inhibition, hits mostly inhibitors;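 also: plate controls were neutral wells for no effect and buffer without enzyme for full effect; nearly all actives have a fitted effect of over 40% in size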
#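 Read-out: AMC fluorescence (360 nm excitation, 450 nm emission), four reads over 2 min, first-to-third difference used. Conditions: cruzain 1.5 nM, Z-FR-AMC 2 uM, pH 5.5 acetate, 5 mM DTT, 0.01% Triton X-100.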
# Active calls of the source: *; ? = inconclusive. Calls follow the shape of the dose curve; as a rule, active = well fitted curve in the direction sought with a large enough effect; inconclusive = small, poorly fitted or top-dose-only effect, or another doubt; inactive = no such curve, though single readings can be large; an effect the other way counts as inactive or inconclusive. Potency is read from the fitted curve at half-maximal effect.
SMILES,Cruzain inh noDet,Cruzain inh Det
CN(c1ccccc1)S(=O)(=O)c1ccc(Cl)c(C(=O)Nc2ccc(-c3nc4ccccc4[nH]3)cc2)c1,13µM*,-4%
Cc1cc(/C=C2\SC(=S)NC2=O)c(C)n1C1CC1,16µM*,0%
C#CCOC(=O)/C(=C/C=C/c1ccccc1)NC(=O)c1ccccc1,13µM*,7.1µM*
CCCCC1=CC2=C(OC(C)=O)C(=O)C(C)(OC(=O)c3ccco3)C(=O)C2=CO1 (stereo not drawn),0%,-3%
CN1CC[C@@]2(CCCN(S(=O)(=O)c3ccccc3)C2)C1,-5%,3%
COc1ccc(-n2c(-c3ccc(C)cc3)cc3c2CC(C)(C)CC3=O)cc1Cl,1%,1%
C[C@H](NCCc1ccc(O)cc1)[C@@H](O)c1ccc(O)cc1,8%,-1%
Cc1ccc(CNC(=O)C(C)n2ccc3cc(S(=O)(=O)N4CCCC4)ccc32)cc1 (stereo not drawn),2%,-5%
COc1cc(NS(=O)(=O)c2ccc(NC(=O)COc3ccc(Cl)cc3Cl)cc2)nc(OC)n1,?,-18%
Cc1ccc(OCC(=O)Nc2ccc3nc(Nc4cccc(Cl)c4)cc(C)c3c2)cc1,20µM*,3%
O=C(Nc1nnc(COc2ccc(Cl)cc2)s1)C1CCCO1 (stereo not drawn),-2%,-1%
O=C(O)CCC(=O)Nc1ccc(N2CCCCCC2)cc1,-5%,3%
COC(=O)c1ccc(NC(=O)c2cc3cc(C)ccc3n2C)cc1,?,-4%
CCOC(=O)c1sc(NC(=O)CSc2nc3c(c(-c4ccc(OC)cc4)c2C#N)CCCC3)c(C#N)c1C,3.2µM*,10%
O=C(c1cccc(N2C(=O)C3CC=CCC3C2=O)c1)N1CCN(c2ccccc2)CC1 (stereo not drawn),16µM*,22µM*
Cc1ccc(N=C2NC(=O)/C(=C/c3cn(C)c4ccccc34)S2)cc1C,13µM*,-5%
c1ccc(C2CC(c3ccccc3)n3c(nc4ccccc43)N2)cc1 (stereo not drawn),13µM*,1%
Cc1ccc(NC(=O)Cn2c(=O)n(Cc3nc(-c4ccccc4)no3)c(=O)c3cc4c(cc32)OCO4)cc1F,13µM*,-3%
O=C(CC1Sc2ccccc2NC1=O)OCC(=O)N1CCc2ccccc21 (stereo not drawn),?,-7%
CCOC(=O)CNC(=O)c1ccc(-c2nn(C)c(=O)c3ccccc23)cc1,-13%,-1%
Cc1ccccc1CN1c2ccccc2-c2nc(SCC(=O)c3ccc(Cl)cc3)ncc2S1(=O)=O,-15%,1%
Oc1nc(Nc2cccc(Cl)c2)sc1/C=C1\C=Nc2ccccc21,?,-3%
C#CCCCCCCCCCCCc1ccco1,8%,-4%
Cc1cc2c(cc1NS(=O)(=O)c1ccc(F)cc1)n(C)c(=O)c(=O)n2C,-8%,-2%
CCC(=O)C1=C(c2ccc(OC)c(OC)c2)N(C(=O)CC)n2c(CC)nnc2S1,?,-8%
SMILES,Cruzain inh noDet,Cruzain inh Det
COc1ccc(CNC(=O)Cc2c(C)c3ccc(O)cc3oc2=O)cc1,25µM*,-23%
Cc1ccc(NC(=O)Cn2nnc(-c3nc(-c4ccncc4)no3)c2N)cc1,-3%,2%
COc1ccc(C)cc1NC(=O)Nc1ccc(Br)cn1,25µM*,3%
COc1ccc(S(=O)(=O)Nc2ccccc2C(=O)NCc2ccco2)cc1Br,25µM*,?
O=[N+]([O-])c1cccc2ccc(/C=C/c3ccc(Cl)cc3)nc12,10µM*,-5%
COc1ccc(CNC(=O)c2cccs2)cc1,4%,1%
CSCC[C@H](NC(=O)c1cccc([N+](=O)[O-])c1C)c1nc2ccccc2[nH]1,7%,14µM*
CCOC(=O)C1CCN(C(=O)Nc2ccc3nc(-c4ccco4)c(-c4ccco4)nc3c2)CC1,?,14µM*
Cc1ccc(/C(C#N)=C/c2cccc([N+](=O)[O-])c2)cc1,1%,2%
COc1cccc(C(=O)Nc2ccccc2-c2nc3ccccc3s2)c1,7%,0%
CCc1ccc(OCC(=O)Nc2ccc(Cl)c(-c3nc4ncccc4o3)c2)cc1,0%,-6%
C/C=C(\C)C(=O)C[Si](C)(C)c1ccccc1,0%,9%
Cc1ccc(-n2nc(C)c3c(C)c(CCC(=O)NCc4ccc(Cl)cc4)c(C)nc32)cc1,-8%,0%
O=C(CSc1nnc(SCc2cccc3ccccc23)s1)N=Nc1c(O)[nH]c2ccccc12,7.9µM*,-4%
